Experimental data published in PubChem BioAssay (NCI).
The panel holds about 83,000 compounds, 20% with a hit somewhere; the sample as a whole holds those more often.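 In brief: 96-well plates, 48 h treatment, single concentration, percent growth endpoint.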 The source made the active and inactive calls. How the source made its calls: active means growth percent below 10; inactive means the rest.

Columns and labels:
Assay in all cases: NCI-60 one-dose screen, 48 h (100 = growth as untreated, 0 = no growth, -100 = all killed)
Details in all cases: 10 µM unless noted
[1] = system: DU-145 prostate
[2] = system: K-562 leukemia
[3] = system: MALME-3M melanoma
[4] = system: MDA-MB-231 breast
[5] = system: RXF 393 renal
[6] = system: SF-268 CNS
[7] = system: SF-295 CNS
[8] = system: SF-539 CNS
[9] = system: UACC-257 melanoma
[10] = system: M14 melanoma
[11] = system: HCT-15 colon
[12] = system: HT29 colon
[13] = system: SNB-75 CNS
[14] = system: SNB-19 CNS
[15] = system: U251 CNS
[16] = system: PC-3 prostate
[17] = system: SK-MEL-5 melanoma
[18] = system: UACC-62 melanoma
[19] = system: LOX IMVI melanoma
[20] = system: SK-MEL-28 melanoma

Measured: growth

COc1ccc(-n2cc(COc3ccc4c5ccnc(C)c5n(CC(C)C)c4c3)nn2)cc1
inactive: [1] 88.3% | [2] 27.3% | [3] 71.2% | [4] 73.1% | [5] 57.5% | [6] 79% | [7] 60.6% | [8] 82.6% | [9] 52.7% | [10] 71.5% | [11] 63.4% | [12] 16% | [13] 61.8% | [14] 78.4% | [15] 69.9% | [16] 55.6% | [17] 58.2% | [18] 71% | [19] 77.3% | [20] 87.4%

Cc1cc(C)n(-c2nc(-c3cccs3)c(C#N)c(=O)[nH]2)n1
inactive: [1] 101% | [2] 87.4% | [3] 92.6% | [4] 108% | [5] 115% | [6] 82.3% | [7] 92.3% | [8] 97.5% | [9] 98.7% | [10] 101% | [11] 71.1% | [12] 100% | [13] 89.2% | [14] 96.3% | [15] 90.8% | [16] 94.2% | [17] 102% | [18] 94.8% | [19] 84.7% | [20] 99.8%

CN(C)C(CNc1oc(-c2cccc3ccccc23)nc1C#N)c1ccco1 (stereo not given)
inactive: [1] 98.7% | [2] 74.5% | [3] 98% | [4] 107% | [5] 99.3% | [6] 91.4% | [7] 90.1% | [8] 102% | [9] 98.5% | [10] 91.9% | [11] 79.8% | [12] 72.1% | [13] 71.5% | [14] 101% | [15] 80.4% | [16] 89.5% | [17] 91.7% | [18] 91.3% | [19] 95.8% | [20] 96.3%

O=C1c2ccccc2C(=O)c2c1oc1c2c(=O)[nH]c2ccc(Cl)cc21
active: [1] -45.4% | [3] -51.7% | [4] -42.2% | [5] -46.3% | [6] -31.7% | [7] -1.34% | [8] -28% | [11] -31.1% | [13] -9.01% | [14] 7.11% | [15] -77.5% | [16] -33.3% | [20] -11.8%
inactive: [2] 12.9% | [9] 18.8% | [10] 10.4% | [12] 66.4% | [17] 12.3% | [18] 75.1% | [19] 11.1%

CC(C)NS(=O)(=O)c1cccc(-c2ccc3c4c(n(CCCN(C)C)c(=O)c3c2)-c2ccccc2C4=O)c1
active: [2] -57.8% | [12] -16.2%
inactive: [1] 108% | [3] 91.6% | [4] 83.8% | [5] 96.1% | [6] 103% | [7] 104% | [8] 90.7% | [9] 107% | [10] 104% | [11] 67.9% | [13] 88.9% | [14] 110% | [15] 56% | [16] 99.8% | [17] 94.1% | [18] 106% | [19] 100% | [20] 99.5%

O=C1Nc2ccccc2C12C=C(c1ccccc1)Nc1c2c(-c2ccccc2)nn1-c1ccccc1 (stereo not given)
inactive: [1] 83.4% | [2] 37.5% | [3] 98.5% | [4] 85.6% | [6] 58.5% | [7] 42.1% | [8] 86.4% | [9] 88.7% | [10] 58.2% | [11] 53.4% | [12] 46.1% | [13] 71% | [14] 64.3% | [15] 41.6% | [16] 32.2% | [17] 68.4% | [18] 91.9% | [19] 65.2% | [20] 82.2%
active: [5] 5.5%

CN(C)CCCn1c2c(c3cc(-c4cccc(S(N)(=O)=O)c4)ccc3c1=O)C(=O)c1ccccc1-2
active: [12] -6.96%
inactive: [1] 67.9% | [2] 33.1% | [3] 67.1% | [4] 94.4% | [5] 85.1% | [6] 51.6% | [7] 50.6% | [8] 80.9% | [9] 97.4% | [10] 62.7% | [11] 61.7% | [13] 59.1% | [14] 64.8% | [15] 47.5% | [16] 67.3% | [17] 85.3% | [18] 77.3% | [19] 56.3% | [20] 113%
